{"source": "PubChem BioAssay (Tox21)", "note": "Records with an inconclusive call do not appear. Active and inactive are the calls of the source. Calls come from the whole dose curve. % is set by controls: 0 for no effect and ±100 for the full control effect."}
{"experiment": "p53 small molecule agonists, cell-based qHTS assay with rat liver microsomes: qHTS cell viability counter screen (AID 1963580); note: nearly all actives have a fitted effect of over 45% in size", "details": "p53RE-bla HCT-116 + rat microsomes, ATP viability, 16 h; series mostly up to 66 µM; activity change, negative = cytotoxicity: at the top concentration", "source_text": "National Center for Advancing Translational Sciences [NCATS]\nDivision of Preclinical Innovation [DPI]\nU.S. Environmental Protection Agency [EPA]\nNational Institutes of Environmental Health Sciences [NIEHS]\nNational Toxicology Program [NTP]\nU.S. Food and Drug Administration [FDA]\np53, a tumor suppressor protein, is activated following cellular insult, including DNA damage and other cellular stresses. The activation of p53 regulates cell fate by inducing DNA repair, cell cycle arrest, apoptosis, or cellular senescence. The activation of p53, therefore, is a good indicator of DNA damage and other cellular stresses. The CellSensor p53RE-bla HCT-116 cell line contains a stably integrated beta-lactamase reporter gene under control of the p53 response elements. The activation of the reporter gene under culture conditions can be detected by fluorescence intensity. This cell line was used to screen the Tox21 10K compound library in the condition of presence of rat liver microsomes and to identify agonists that activate the p53 signaling pathway after in vitro metabolic activation (Ooka et al., Archive of Toxicology 96:1975-1987, 2022). The cytotoxicity of the Tox21 compound library against the p53 RE-bla HCT-116 cell line was tested in parallel by measuring the intra cellular ATP content in the same wells.\nTox21 Assay Protocol Summary:\nThe p53RE-bla cells were dispensed at 4,000cells/3ul/well in 1536-well black-clear bottom plates. After the assay plates were incubated at 37 C, 5% CO2 incubator for 5 hours, 23 nL of compounds dissolved in DMSO, positive controls or DMSO only was transferred to the assay plate. Following compound addition, 3 uL of rat liver microsomes (Molecular Toxicology, Boone, NC) at final concentration of 0.5 mg/mL and 1uL of B-Nicotinamide adenine dinucleotide 2'-phosphate (NADPH) at final concentration of 0.5 mg/mL were transferred to the assay plate. The plates were incubated at 37 C for 16 hours. 1 uL of LiveBLAzer detection mixture was added to each well and the plates were incubated at room temperature in the dark for 2 h. Fluorescence intensity at 460 and 530 nm emission and 405 nm excitation were measured by an Envision plate reader. For cell viability readout that measures cytotoxicity, 4 ul/well of CellTiter-Glo reagent was added into the assay plates using a Flying Reagent Dispenser. After 30 min incubation at room temperature, the luminescence intensity in the plates was measured using a ViewLux plate reader."}
{"compound": "CN1CCOCC1", "Potency": "inactive"}
{"compound": "C=CCCCCCCCC", "activity change, negative = cytotoxicity": "-3.21% (inactive)"}
{"compound": "NC(=O)c1ccccc1Cl", "activity change, negative = cytotoxicity": "8.8% (inactive)"}
{"compound": "CC(C[N+](C)(C)C)OC(N)=O", "note": "(stereo not given)", "activity change, negative = cytotoxicity": "4.68% [at 30.3 µM] (inactive)"}
{"compound": "COC(=O)CCCCC(=O)O", "activity change, negative = cytotoxicity": "16.1% (inactive)"}
{"compound": "CN(C)c1ccc(C(=N)c2ccc(N(C)C)cc2)cc1", "Potency": "inactive"}
{"compound": "C1=CCC2CC=CC2C1", "note": "(stereo not given)", "activity change, negative = cytotoxicity": "-1.02% (inactive)"}
{"compound": "ClC/C=C\\CCl", "activity change, negative = cytotoxicity": "-4.85% (inactive)"}
{"compound": "C=CC(=O)OCCCCCCCC", "activity change, negative = cytotoxicity": "1.52% (inactive)"}
{"compound": "COc1cc(C(=O)N2CCOCC2)cc(OC)c1OC", "activity change, negative = cytotoxicity": "12% [at 30.3 µM] (inactive)"}
{"compound": "CCCc1ccc(O)cc1", "activity change, negative = cytotoxicity": "0.186% (inactive)"}
{"compound": "OCC#CCO", "Potency": "inactive"}
{"compound": "CNC1(C)C2CCC(C2)C1(C)C", "note": "(stereo not given)", "activity change, negative = cytotoxicity": "-6.56% [at 30.3 µM] (inactive)"}
{"compound": "CCCc1ccccc1", "activity change, negative = cytotoxicity": "1.62% (inactive)"}
{"compound": "C=C(C)[C@@H]1CCC2=CCC[C@@H](C)[C@]2(C)C1", "activity change, negative = cytotoxicity": "14.6% (inactive)"}
{"compound": "Cc1c(O)cccc1C(=O)N[C@@H](CSc1ccccc1)[C@H](O)CN1C[C@H]2CCCC[C@H]2C[C@H]1C(=O)NC(C)(C)C", "activity change, negative = cytotoxicity": "-2.82% [at 30.3 µM] (inactive)"}
{"compound": "CC(=O)/C=C/C1C(C)=CCCC1(C)C", "note": "(stereo not given)", "activity change, negative = cytotoxicity": "-1.61% (inactive)"}
{"compound": "C=C(C)[C@@H]1CCC2=CC(=O)C[C@@H](C)[C@]2(C)C1", "activity change, negative = cytotoxicity": "-0.757% (inactive)"}
{"compound": "CO[C@@H]1[C@@H](O[C@@H]2O[C@H](C)[C@@H](O[C@H]3C[C@@](C)(O)[C@@H](O)[C@H](C)O3)[C@H](N(C)C)[C@H]2O)[C@@H](CC=O)C[C@@H](C)[C@@H](O[C@@H]2CC[C@H](N(C)C)[C@@H](C)O2)/C=C/C=C/C[C@@H](C)OC(=O)C[C@H]1OC(C)=O", "activity change, negative = cytotoxicity": "5.78% [at 30.3 µM] (inactive)"}
{"compound": "CC(=O)N[C@H]1[C@H]([C@H](O)[C@H](O)CO)OC(C(=O)O)=C[C@@H]1N=C(N)N", "activity change, negative = cytotoxicity": "1.81% [at 30.3 µM] (inactive)"}
{"compound": "CCCCCCCCCCCCCCCCCCOCC(O)CO", "note": "(stereo not given)", "activity change, negative = cytotoxicity": "-8.17% [at 30.3 µM] (inactive)"}
{"compound": "CC(=O)Nc1ncc([N+](=O)[O-])s1", "activity change, negative = cytotoxicity": "9.23% [at 30.3 µM] (inactive)"}
{"compound": "Cc1ccc(N=Nc2c(O)ccc3ccccc23)c(C)c1", "activity change, negative = cytotoxicity": "-0.889% [at 30.3 µM] (inactive)"}
{"compound": "O=c1cc(CO)occ1O", "activity change, negative = cytotoxicity": "-0.264% [at 30.3 µM] (inactive)"}
{"compound": "NCCC(O)(P(=O)(O)O)P(=O)(O)O", "activity change, negative = cytotoxicity": "-1.35% [at 30.3 µM] (inactive)"}
{"compound": "CC(C)(N=C=O)c1cccc(C(C)(C)N=C=O)c1", "Potency": "inactive"}
{"compound": "O=P(O)(O)O", "Potency": "inactive"}
{"compound": "ClCCCl", "activity change, negative = cytotoxicity": "8.75% (inactive)"}
{"compound": "COc1cc(C(=O)N2CCCCCCC2)cc(OC)c1OC", "activity change, negative = cytotoxicity": "0.0541% [at 30.3 µM] (inactive)"}
{"compound": "CC(=C(CCOC(=O)C(C)C)SSC(CCOC(=O)C(C)C)=C(C)N(C=O)Cc1cnc(C)nc1N)N(C=O)Cc1cnc(C)nc1N", "activity change, negative = cytotoxicity": "-0.0679% [at 30.3 µM] (inactive)"}
{"compound": "CC(C)CCCC(C)CCO", "note": "(stereo not given)", "activity change, negative = cytotoxicity": "1.11% (inactive)"}
{"compound": "NCCNCCNCCN", "Potency": "inactive"}
{"compound": "O=C(CCNNC(=O)c1ccncc1)NCc1ccccc1", "activity change, negative = cytotoxicity": "-4.92% [at 30.3 µM] (inactive)"}
{"compound": "COC(=O)c1ccc(C)cc1C1=NC(C)(C(C)C)C(=O)N1", "note": "(stereo not given)", "activity change, negative = cytotoxicity": "1.53% (inactive)"}
{"compound": "CCc1ccc(Br)cc1", "activity change, negative = cytotoxicity": "-2.19% (inactive)"}
{"compound": "Cc1cc(C)c(C)c(O)c1", "activity change, negative = cytotoxicity": "-1.04% (inactive)"}
{"compound": "CC1(C)O[C@H]2CC(=O)OC[C@]23[C@H]2CC[C@@]4(C)[C@H](c5ccoc5)OC(=O)[C@H]5O[C@]54[C@]2(C)C(=O)C[C@@H]13", "activity change, negative = cytotoxicity": "0.331% [at 30.3 µM] (inactive)"}
{"compound": "CCO[Si](C)(OCC)OCC", "activity change, negative = cytotoxicity": "0% (inactive)"}
{"compound": "CC1=C(CC(=O)O)c2cc(F)ccc2/C1=C\\c1ccc(S(C)=O)cc1", "note": "(stereo not given)", "Potency": "inactive"}
{"compound": "C[Si](C)=O", "activity change, negative = cytotoxicity": "11.3% [at 5.99 µM] (inactive)"}
